# Measured values published in ChEMBL document CHEMBL1961873, “Compounds: GSK PKIS; Assays: Nanosyn kinase panel” (2012).
# Tests used:
# [1] = target: T1, Inhibitor of nuclear factor kappa-B kinase subunit epsilon (Homo sapiens) (UniProt Q14164); details: at 1 µM;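 note: reported values are averaged percent inhibition figures against human IKKε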
# T1 sequence (whole entry): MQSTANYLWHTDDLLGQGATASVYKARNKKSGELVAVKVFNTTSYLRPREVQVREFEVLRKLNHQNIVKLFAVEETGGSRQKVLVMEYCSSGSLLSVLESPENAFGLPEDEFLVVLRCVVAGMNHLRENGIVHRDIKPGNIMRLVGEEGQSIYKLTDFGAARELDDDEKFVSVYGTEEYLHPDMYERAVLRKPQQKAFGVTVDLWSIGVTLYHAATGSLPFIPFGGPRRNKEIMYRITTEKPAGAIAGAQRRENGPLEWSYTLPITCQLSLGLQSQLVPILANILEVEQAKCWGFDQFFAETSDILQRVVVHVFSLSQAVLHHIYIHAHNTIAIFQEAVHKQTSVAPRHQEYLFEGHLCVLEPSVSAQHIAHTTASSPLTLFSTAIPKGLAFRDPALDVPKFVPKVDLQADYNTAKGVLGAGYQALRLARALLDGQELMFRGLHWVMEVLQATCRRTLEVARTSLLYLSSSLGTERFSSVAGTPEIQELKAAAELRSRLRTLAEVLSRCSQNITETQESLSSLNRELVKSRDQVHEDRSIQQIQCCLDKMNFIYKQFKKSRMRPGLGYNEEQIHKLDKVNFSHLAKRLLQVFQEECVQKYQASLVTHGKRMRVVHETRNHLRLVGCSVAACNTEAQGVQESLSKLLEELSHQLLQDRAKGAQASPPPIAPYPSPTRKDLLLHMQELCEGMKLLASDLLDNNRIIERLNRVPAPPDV
# [2] = target: T2, Serine/threonine-protein kinase Nek1 (Homo sapiens) (UniProt Q96PY6); details: at 0.1 µM
# T2 sequence (whole entry): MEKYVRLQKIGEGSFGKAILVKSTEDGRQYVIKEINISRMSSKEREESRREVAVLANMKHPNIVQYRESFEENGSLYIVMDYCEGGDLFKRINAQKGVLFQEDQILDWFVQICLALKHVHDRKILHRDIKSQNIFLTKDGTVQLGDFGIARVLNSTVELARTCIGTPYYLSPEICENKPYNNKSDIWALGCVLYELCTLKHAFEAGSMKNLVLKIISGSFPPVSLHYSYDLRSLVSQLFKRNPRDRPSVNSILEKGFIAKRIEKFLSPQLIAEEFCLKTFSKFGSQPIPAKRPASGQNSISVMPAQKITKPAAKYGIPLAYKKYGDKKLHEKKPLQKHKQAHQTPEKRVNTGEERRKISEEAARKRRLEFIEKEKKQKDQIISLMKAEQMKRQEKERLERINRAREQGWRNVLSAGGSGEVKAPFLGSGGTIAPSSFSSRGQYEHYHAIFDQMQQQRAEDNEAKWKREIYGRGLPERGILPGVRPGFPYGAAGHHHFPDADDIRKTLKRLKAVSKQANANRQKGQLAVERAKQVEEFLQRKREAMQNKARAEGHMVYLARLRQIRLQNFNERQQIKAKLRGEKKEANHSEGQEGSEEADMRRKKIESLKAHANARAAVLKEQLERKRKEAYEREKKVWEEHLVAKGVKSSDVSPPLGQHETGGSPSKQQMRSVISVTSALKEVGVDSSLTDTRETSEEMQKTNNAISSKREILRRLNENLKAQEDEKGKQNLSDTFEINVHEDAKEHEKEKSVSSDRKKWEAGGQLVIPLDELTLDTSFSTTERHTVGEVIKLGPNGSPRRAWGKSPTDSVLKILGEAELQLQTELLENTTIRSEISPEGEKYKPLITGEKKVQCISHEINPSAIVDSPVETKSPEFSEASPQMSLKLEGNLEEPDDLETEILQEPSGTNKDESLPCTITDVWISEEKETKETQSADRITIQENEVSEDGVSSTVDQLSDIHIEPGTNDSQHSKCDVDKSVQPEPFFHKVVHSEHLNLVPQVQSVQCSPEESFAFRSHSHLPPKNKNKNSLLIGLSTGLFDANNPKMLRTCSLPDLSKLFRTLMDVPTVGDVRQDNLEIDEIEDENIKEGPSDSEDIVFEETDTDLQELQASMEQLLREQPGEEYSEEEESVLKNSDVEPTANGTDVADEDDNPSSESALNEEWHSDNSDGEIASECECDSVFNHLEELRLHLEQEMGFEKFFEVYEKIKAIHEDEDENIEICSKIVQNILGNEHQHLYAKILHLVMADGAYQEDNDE
# [3] = target: T2, Serine/threonine-protein kinase Nek1 (Homo sapiens); details: at 1 µM
# [4] = target: T3, Serine/threonine-protein kinase Nek2 (Homo sapiens) (UniProt P51955); details: at 0.1 µM
# T3 sequence (whole entry): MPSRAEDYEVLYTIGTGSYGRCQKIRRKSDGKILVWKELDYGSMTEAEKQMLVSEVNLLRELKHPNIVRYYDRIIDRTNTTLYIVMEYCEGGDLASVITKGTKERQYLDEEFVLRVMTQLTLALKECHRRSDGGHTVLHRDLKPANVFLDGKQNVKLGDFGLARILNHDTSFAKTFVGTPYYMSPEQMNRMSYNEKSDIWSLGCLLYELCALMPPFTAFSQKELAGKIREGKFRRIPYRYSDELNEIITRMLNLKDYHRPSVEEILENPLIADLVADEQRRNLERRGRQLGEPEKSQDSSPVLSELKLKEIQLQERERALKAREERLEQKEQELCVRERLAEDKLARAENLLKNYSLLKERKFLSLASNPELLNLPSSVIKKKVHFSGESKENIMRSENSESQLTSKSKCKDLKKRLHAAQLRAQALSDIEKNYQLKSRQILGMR
# [5] = target: T3, Serine/threonine-protein kinase Nek2 (Homo sapiens); details: at 1 µM
# [6] = target: Serine/threonine-protein kinase Nek6 (Homo sapiens) (UniProt Q9HC98); details: at 0.1 µM
# [7] = target: Serine/threonine-protein kinase Nek6 (Homo sapiens) (UniProt Q9HC98); details: at 1 µM
# [8] = target: Serine/threonine-protein kinase Nek7 (Homo sapiens) (UniProt Q8TDX7); details: at 0.1 µM
# [9] = target: Serine/threonine-protein kinase Nek7 (Homo sapiens) (UniProt Q8TDX7); details: at 1 µM
# [10] = target: T4, Serine/threonine-protein kinase Nek9 (Homo sapiens) (UniProt Q8TD19); details: at 0.1 µM
# T4 sequence (whole entry): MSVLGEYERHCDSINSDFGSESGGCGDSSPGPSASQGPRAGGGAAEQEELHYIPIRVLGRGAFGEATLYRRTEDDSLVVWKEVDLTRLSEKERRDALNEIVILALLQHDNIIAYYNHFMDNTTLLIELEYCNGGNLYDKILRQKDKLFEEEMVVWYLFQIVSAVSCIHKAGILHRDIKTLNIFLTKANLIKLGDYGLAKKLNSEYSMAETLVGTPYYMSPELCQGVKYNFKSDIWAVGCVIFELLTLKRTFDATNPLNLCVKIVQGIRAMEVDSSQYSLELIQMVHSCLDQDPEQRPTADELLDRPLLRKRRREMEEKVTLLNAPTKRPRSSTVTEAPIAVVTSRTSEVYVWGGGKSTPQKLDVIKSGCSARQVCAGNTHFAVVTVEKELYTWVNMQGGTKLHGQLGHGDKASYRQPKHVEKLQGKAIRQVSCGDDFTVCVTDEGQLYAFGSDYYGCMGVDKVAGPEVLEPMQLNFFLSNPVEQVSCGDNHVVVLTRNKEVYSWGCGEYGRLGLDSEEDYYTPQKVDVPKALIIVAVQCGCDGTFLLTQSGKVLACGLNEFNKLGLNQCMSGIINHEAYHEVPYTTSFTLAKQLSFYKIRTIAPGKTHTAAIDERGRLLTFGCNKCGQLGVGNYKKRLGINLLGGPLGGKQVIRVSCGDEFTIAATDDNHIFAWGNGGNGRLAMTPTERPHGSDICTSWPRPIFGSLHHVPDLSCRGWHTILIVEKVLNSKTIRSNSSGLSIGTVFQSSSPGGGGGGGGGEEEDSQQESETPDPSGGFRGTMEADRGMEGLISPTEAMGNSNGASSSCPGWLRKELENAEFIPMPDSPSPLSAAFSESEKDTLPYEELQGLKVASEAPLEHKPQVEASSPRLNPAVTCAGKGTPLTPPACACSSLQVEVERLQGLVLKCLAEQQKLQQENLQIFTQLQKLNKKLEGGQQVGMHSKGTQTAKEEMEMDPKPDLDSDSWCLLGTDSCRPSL
# [11] = target: T4, Serine/threonine-protein kinase Nek9 (Homo sapiens); details: at 1 µM
# [12] = target: Serine/threonine-protein kinase PLK1 (Homo sapiens) (UniProt P53350); details: at 0.1 µM
# [13] = target: Serine/threonine-protein kinase PLK1 (Homo sapiens) (UniProt P53350); details: at 1 µM
# [14] = target: T5, Dual specificity protein kinase TTK (Homo sapiens) (UniProt P33981); details: at 0.1 µM
# T5 sequence (whole entry): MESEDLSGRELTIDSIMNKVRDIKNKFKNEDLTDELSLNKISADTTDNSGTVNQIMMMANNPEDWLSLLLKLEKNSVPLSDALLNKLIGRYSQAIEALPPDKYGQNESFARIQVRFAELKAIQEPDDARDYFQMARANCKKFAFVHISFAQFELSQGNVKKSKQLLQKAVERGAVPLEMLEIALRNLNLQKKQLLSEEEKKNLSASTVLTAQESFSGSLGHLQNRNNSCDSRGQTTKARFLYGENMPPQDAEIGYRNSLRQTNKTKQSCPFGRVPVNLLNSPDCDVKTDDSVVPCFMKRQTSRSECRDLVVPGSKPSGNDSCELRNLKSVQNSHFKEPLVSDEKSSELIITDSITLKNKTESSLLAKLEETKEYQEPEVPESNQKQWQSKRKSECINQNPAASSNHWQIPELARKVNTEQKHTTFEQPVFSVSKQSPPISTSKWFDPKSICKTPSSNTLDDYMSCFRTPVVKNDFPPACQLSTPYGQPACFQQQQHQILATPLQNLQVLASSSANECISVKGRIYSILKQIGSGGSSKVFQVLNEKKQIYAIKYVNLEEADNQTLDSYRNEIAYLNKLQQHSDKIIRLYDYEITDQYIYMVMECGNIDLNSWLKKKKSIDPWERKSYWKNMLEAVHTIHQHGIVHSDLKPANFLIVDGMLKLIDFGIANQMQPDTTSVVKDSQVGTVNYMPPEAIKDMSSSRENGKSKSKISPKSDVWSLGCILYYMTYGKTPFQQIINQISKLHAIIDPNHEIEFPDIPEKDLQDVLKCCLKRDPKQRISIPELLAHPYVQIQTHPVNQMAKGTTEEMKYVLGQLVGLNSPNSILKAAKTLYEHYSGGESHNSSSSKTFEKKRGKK
# [15] = tested on: T6, Receptor-type tyrosine-protein kinase FLT3 (Homo sapiens), P36888 [D835Y]; details: at 1 µM
# T6 sequence (whole entry): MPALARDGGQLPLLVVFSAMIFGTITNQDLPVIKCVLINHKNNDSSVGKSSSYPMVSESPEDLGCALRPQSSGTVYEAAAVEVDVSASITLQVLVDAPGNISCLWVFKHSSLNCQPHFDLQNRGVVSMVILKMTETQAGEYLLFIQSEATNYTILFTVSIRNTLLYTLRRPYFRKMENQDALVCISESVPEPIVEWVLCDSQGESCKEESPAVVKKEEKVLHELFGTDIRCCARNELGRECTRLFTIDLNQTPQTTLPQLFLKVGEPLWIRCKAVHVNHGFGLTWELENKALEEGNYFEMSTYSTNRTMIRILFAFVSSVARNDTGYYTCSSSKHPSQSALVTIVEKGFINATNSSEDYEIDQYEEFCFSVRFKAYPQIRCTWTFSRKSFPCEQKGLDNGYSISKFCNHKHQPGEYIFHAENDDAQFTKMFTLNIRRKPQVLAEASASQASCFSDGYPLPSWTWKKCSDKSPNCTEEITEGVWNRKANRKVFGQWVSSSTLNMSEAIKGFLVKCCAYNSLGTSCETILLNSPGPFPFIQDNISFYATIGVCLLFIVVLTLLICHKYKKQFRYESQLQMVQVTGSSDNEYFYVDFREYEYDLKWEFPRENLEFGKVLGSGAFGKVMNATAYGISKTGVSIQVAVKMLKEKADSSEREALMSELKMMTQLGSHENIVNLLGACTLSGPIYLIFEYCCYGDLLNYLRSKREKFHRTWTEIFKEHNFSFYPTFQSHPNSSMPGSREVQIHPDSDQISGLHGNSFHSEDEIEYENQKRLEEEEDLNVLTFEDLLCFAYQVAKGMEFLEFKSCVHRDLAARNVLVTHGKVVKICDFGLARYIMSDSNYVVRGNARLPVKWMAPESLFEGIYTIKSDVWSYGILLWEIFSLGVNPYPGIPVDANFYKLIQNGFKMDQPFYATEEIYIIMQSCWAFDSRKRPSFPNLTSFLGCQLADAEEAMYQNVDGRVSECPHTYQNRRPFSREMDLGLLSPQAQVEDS
# [16] = target: Vascular endothelial growth factor receptor 3 (Homo sapiens) (UniProt P35916); details: at 0.1 µM
# [17] = target: Vascular endothelial growth factor receptor 3 (Homo sapiens) (UniProt P35916); details: at 1 µM
# [18] = target: Macrophage colony-stimulating factor 1 receptor (Homo sapiens) (UniProt P07333); details: at 0.1 µM
# [19] = target: Macrophage colony-stimulating factor 1 receptor (Homo sapiens) (UniProt P07333); details: at 1 µM
# [20] = target: Tyrosine-protein kinase Fyn (Homo sapiens) (UniProt P06241); details: at 0.1 µM
# Tyrosine-protein kinase Fyn (Homo sapiens), sequence (P06241 2-537 limits assumed): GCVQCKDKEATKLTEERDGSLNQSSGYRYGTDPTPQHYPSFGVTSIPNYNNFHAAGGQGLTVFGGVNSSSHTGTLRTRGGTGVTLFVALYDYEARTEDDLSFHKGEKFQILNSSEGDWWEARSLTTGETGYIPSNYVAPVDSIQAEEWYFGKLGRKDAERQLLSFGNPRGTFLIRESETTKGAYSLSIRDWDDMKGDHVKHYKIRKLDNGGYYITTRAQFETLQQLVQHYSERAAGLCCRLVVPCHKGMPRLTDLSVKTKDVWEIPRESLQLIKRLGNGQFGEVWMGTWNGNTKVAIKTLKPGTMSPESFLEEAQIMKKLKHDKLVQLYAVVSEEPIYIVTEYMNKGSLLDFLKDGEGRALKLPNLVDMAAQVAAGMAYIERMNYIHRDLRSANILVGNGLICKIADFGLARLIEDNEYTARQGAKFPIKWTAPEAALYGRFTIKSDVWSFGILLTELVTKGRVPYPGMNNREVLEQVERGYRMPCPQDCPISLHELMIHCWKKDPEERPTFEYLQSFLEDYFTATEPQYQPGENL
# Vascular endothelial growth factor receptor 3 (Homo sapiens), sequence (P35916 whole entry): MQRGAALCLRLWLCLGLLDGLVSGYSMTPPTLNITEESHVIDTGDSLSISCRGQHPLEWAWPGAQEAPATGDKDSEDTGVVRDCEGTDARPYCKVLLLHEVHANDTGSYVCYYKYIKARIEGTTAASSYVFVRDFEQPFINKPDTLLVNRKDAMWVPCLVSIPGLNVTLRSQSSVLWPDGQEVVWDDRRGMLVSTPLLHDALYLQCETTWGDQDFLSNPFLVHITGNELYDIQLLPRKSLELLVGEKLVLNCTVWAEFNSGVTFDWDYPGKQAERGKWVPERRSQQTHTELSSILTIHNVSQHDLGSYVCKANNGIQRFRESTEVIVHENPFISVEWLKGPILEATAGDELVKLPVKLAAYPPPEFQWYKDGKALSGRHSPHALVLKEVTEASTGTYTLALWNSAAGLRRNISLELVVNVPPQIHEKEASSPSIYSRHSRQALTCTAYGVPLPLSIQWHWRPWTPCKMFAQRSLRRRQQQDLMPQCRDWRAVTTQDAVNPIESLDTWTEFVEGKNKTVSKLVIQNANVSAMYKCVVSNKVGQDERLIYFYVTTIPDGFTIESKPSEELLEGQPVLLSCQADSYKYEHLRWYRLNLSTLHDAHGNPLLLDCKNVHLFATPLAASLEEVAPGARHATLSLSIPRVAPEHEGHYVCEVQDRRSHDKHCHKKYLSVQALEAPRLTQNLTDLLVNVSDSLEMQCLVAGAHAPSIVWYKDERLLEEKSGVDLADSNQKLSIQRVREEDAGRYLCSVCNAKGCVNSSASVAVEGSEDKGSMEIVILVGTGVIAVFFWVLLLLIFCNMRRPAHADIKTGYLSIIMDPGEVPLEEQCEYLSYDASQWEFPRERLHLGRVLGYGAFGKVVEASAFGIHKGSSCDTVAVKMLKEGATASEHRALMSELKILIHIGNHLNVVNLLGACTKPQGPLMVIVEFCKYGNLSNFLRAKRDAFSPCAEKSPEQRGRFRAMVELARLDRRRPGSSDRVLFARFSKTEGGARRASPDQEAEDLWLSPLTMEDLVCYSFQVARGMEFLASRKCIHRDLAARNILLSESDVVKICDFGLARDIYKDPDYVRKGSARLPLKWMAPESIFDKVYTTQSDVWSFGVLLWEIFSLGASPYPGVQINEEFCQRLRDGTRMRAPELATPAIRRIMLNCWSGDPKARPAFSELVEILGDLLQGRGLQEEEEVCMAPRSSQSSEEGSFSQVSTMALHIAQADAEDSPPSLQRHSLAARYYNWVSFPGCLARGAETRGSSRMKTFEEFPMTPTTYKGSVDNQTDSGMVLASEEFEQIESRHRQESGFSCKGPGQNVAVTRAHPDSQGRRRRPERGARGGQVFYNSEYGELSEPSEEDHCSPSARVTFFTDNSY
# Serine/threonine-protein kinase Nek6 (Homo sapiens), sequence (Q9HC98 whole entry): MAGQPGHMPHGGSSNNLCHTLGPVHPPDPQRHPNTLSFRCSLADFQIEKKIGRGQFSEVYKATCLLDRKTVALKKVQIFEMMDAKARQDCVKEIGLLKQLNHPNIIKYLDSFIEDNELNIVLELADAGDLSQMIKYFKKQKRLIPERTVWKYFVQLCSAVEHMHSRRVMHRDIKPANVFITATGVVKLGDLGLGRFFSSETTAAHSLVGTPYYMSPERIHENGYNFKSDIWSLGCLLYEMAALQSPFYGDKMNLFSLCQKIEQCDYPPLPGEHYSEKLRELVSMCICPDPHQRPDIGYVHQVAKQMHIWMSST
# Macrophage colony-stimulating factor 1 receptor (Homo sapiens), sequence (P07333 whole entry): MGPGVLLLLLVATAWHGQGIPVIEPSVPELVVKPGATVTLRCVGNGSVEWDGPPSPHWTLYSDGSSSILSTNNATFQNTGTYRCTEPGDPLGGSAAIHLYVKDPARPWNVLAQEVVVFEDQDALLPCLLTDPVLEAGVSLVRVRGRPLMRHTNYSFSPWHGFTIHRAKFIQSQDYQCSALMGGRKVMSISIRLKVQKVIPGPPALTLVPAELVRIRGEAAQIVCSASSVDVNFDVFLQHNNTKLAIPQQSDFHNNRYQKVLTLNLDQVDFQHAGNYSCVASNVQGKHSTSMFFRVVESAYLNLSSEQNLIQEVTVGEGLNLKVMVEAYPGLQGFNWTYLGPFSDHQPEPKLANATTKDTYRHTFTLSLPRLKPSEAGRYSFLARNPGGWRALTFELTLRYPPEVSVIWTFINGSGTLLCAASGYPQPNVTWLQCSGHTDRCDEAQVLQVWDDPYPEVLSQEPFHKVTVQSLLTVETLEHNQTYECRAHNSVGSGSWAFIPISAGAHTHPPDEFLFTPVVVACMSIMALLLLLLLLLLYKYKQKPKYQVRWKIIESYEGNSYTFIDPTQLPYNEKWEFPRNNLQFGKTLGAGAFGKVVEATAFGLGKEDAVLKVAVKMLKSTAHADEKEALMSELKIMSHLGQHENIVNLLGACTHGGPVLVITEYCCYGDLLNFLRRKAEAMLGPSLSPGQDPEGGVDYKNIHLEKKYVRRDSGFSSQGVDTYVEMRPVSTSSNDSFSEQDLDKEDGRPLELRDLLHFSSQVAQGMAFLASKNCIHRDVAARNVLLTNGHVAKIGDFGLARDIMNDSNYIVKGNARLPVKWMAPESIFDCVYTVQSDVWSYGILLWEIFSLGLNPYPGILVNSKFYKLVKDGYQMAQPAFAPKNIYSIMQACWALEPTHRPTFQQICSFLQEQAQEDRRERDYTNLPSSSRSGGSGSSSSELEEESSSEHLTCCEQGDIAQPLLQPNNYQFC
# Serine/threonine-protein kinase PLK1 (Homo sapiens), sequence (P53350 whole entry): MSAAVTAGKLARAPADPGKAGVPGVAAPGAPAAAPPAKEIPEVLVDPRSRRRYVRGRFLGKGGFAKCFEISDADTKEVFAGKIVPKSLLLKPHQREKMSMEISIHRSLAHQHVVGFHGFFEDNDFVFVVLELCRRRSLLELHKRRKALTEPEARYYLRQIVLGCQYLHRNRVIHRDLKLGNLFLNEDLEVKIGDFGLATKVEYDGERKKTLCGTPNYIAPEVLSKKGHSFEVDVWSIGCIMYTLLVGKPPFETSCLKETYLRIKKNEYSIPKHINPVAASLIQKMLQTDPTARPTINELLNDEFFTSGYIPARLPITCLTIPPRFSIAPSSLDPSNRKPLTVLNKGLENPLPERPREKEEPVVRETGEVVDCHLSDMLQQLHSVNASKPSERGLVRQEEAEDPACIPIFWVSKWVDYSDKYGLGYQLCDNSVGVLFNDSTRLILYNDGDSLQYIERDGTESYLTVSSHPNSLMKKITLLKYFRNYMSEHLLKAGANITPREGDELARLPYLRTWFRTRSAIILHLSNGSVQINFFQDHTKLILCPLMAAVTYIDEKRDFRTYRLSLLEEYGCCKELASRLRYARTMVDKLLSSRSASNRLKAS
# Serine/threonine-protein kinase Nek7 (Homo sapiens), sequence (Q8TDX7 whole entry, looked up): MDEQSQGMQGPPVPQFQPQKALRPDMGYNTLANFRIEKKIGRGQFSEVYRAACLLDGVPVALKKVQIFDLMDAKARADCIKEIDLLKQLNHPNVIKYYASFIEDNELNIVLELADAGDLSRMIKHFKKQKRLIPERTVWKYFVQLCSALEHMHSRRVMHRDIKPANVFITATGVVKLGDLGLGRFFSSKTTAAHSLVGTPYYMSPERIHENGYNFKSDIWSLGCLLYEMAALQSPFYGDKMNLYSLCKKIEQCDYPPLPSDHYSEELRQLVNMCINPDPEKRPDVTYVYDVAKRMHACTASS
SMILES,inhibition [1],inhibition [2],inhibition [3],inhibition [4],inhibition [5],inhibition [6],inhibition [7],inhibition [8],inhibition [9],inhibition [10],inhibition [11],inhibition [12],inhibition [13],inhibition [14],inhibition [15],inhibition [16],inhibition [17],inhibition [18],inhibition [19],inhibition [20]
CCOc1ccc2c(-c3ccnc(Nc4cccc(C(F)(F)F)c4)n3)cnn2n1,12.1%,2.34%,1.31%,0.57%,1.02%,0.83%,2.66%,1.88%,0.03%,7.49%,4.9%,0.64%,1.39%,3.43%,5.75%,2.01%,3.46%,-2.9%,14.1%,1.07%
Cc1cccc2c1NC(=O)/C2=N\Nc1ccc(S(N)(=O)=O)cc1,3.85%,1%,3.8%,2.64%,2.64%,2.04%,1.65%,2.43%,2.36%,4.06%,3.99%,0.77%,2.15%,1.78%,10.5%,3.59%,-0.85%,2.22%,7.87%,2.11%
